Assay [1] is described as follows: ATG_M_32_CIS: Attagene CIS-FACTORIAL HepG2 Assay for M32 Transcription Factor (Internal Marker) (AID 2282949).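 Also: background control marker of the multiplexed CIS panel rather than a real target.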 The conditions noted are these: HepG2 Attagene cis-factorial M32 reporter, mRNA; actives raise or lower the signal. In short, it runs like this:
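Following 24 h chemical exposure of HepG2 cells transiently expressing cis-promoter reporter constructs, reporter transcript levels were determined by RT-PCR with fluorescent labelling and capillary electrophoresis, then fitted bidirectionally against DMSO.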

A short description of assay [2]: ATG_M_06_CIS: Attagene CIS-FACTORIAL HepG2 Assay for M06 Transcription Factor (Internal Marker) (AID 2282950). The settings on record: HepG2 Attagene CIS-FACTORIAL M06 internal marker reporter; actives raise or lower the signal. In short, it runs like this: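 Cells (HepG2, transiently carrying cis-driven reporter units) receive chemical for 24 h before RNA isolation. Reporter cDNA is PCR-amplified, FAM-labelled by primer extension, HpaI-digested and sized on a capillary analyser.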

The target of assay [3] is Hypoxia-inducible factor 1-alpha (Homo sapiens) (UniProt Q16665). The assay can be described thus: ATG_HIF1a_CIS: Attagene CIS-FACTORIAL HepG2 Assay for human Hypoxia Inducible Factor 1 (HIF1A) (AID 2282951). The settings on record: HepG2 Attagene cis-factorial HIF1a reporter transcription; actives raise or lower the signal. In short, it runs like this: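 Fluorescence intensity of capillary-separated, 6-FAM-labelled reporter amplicons gives mRNA induction in HepG2 cells carrying transfected cis-promoter reporter units; cells exposed 24 h, responses fitted up or down from DMSO.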

In assay [4] the target is Hepatocyte nuclear factor 6 (Homo sapiens) (UniProt Q9UBC0). In words: ATG_HNF6_CIS: Attagene CIS-FACTORIAL HepG2 Assay for human Hepatocyte Nuclear Factor 6 (HNF6) (AID 2282952). The conditions noted are these: HepG2 Attagene cis-factorial HNF6 reporter transcription; actives raise or lower the signal. In short, it runs like this: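 HepG2 cells transiently transfected with cis-element-driven multiple reporter transcription units, dosed 24 h; reporter mRNA quantified by RT-PCR, FAM primer extension, HpaI digestion and capillary electrophoresis; bidirectional fit versus DMSO baseline.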

For assay [5], the target named is Heat shock factor protein 1 (Homo sapiens) (UniProt Q00613). The assay can be described thus: ATG_HSE_CIS: Attagene CIS-FACTORIAL HepG2 Assay for human Heat Shock Transcription Factor 1 (HSE) (AID 2282953). The settings on record: HepG2 HSE cis-reporter, Attagene RNA transcription; actives raise or lower the signal. In outline:
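Liver-derived HepG2 cells carry transiently introduced multiple reporter units governed by cis promoters. Reporter RNA measured 24 h post-dose through reverse transcription, PCR amplification, fluorescent labelling and capillary electrophoresis, normalised to DMSO.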

Assay [6] is described as follows: ATG_MRE_CIS: Attagene CIS-FACTORIAL HepG2 Assay for human Metal Responsive Element (MRE) (AID 2282954). The settings on record: HepG2 MRE cis-reporter transcription, Attagene multiplex; actives raise or lower the signal. In outline:
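HepG2 cells transiently transfected with multiple cis-element reporter units measure endogenous MTF1-driven transcription. After 24 h compound exposure, reporter mRNA is quantified by RT-PCR with 6-FAM labelling, HpaI digestion and capillary electrophoresis; bidirectional fits versus DMSO.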

Assay [7] is described as follows: ATG_PBREM_CIS: Attagene CIS-FACTORIAL HepG2 Assay for human Phenobarbital-responsive Enhancer Module (PBREM) (AID 2282955). The settings on record: HepG2 PBREM cis-reporter, Attagene multiplexed transcription; actives raise or lower the signal. In outline: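 Cells were transfected with cis-element reporter units and treated for 24 h, after which RNA was extracted and reporter transcripts measured by RT-PCR and capillary electrophoresis.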

Assay [8] has as its target Paired box protein Pax-6 (Homo sapiens) (UniProt P26367). The assay can be described thus: ATG_Pax6_CIS: Attagene CIS-FACTORIAL HepG2 Assay for human Paired Box 6 (PAX6) (AID 2282956). The conditions noted are these: HepG2 CIS-FACTORIAL PAX6 reporter transcription, RNA readout; actives raise or lower the signal. In short, it runs like this:
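Multiplexed cis-reporter HepG2 system; 24 h treatment; reporter mRNA read by RT-PCR/CE fluorescence; bidirectional fit vs DMSO.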

Assay [9] in a line: ATG_PXRE_CIS: Attagene CIS-FACTORIAL HepG2 Assay for human Pregnane X Receptor Element (PXRE) (AID 2282957). The settings on record: HepG2 Attagene CIS-FACTORIAL PXRE reporter, mRNA; actives raise or lower the signal. In outline: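 HepG2 cells transiently transfected with cis-regulated multiple reporter transcription units; endogenous factor activity measured as reporter mRNA 24 h after dosing. RT-PCR, fluorescent primer extension, HpaI digestion, capillary electrophoresis; bidirectional fit versus DMSO baseline.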

The nature of assay [10]: ATG_PPRE_CIS: Attagene CIS-FACTORIAL HepG2 Assay for human Peroxisome Proliferator-activated Response Element (PPRE) (AID 2282958). The conditions noted are these: HepG2 PPRE cis-element reporter, Attagene transcription factor profiling; actives raise or lower the signal. In outline: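 In this cell-based multiplex, a PPRE cis element drives a reporter sequence in transiently transfected HepG2 cells. Following 24 h treatment, labeled cDNA amplicons are sized and quantified by capillary electrophoresis, with DMSO defining baseline.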

Assay [11] in a line: ATG_RORE_CIS: Attagene CIS-FACTORIAL HepG2 Assay for human RAR-related Orphan Receptor Element (RORE) (AID 2282959). The settings on record: HepG2 Attagene cis-factorial RORE reporter, mRNA; actives raise or lower the signal. In outline:
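Endogenous factor activity at a cis response element is read as reporter transcript levels in HepG2 cells, 24 h post-dose. Transcripts are quantified by RT-PCR with capillary electrophoresis, and data fitted in both directions against DMSO.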

Assay [12] is described as follows: ATG_Sox_CIS: Attagene CIS-FACTORIAL HepG2 Assay for human SRY-box transcription factor (SOX) (AID 2282960). The settings on record: HepG2 Attagene cis-factorial SOX reporter, mRNA; actives raise or lower the signal. In short, it runs like this: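 Measures mRNA induction of a SOX1-associated reporter in HepG2 after 24 h dosing. Fluorescently labelled RT-PCR fragments are separated by capillary electrophoresis, and gain or loss relative to DMSO control is fitted.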

In assay [13] the target is Transcription factor Sp1 (Homo sapiens) (UniProt P08047). In words: ATG_Sp1_CIS: Attagene CIS-FACTORIAL HepG2 Assay for human Specificity Protein 1 (Sp1) (AID 2282961). The conditions noted are these: HepG2 Sp1 cis-reporter transcription, actives raise or lower the signal. In outline:
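Cells: HepG2, transiently transfected with cis-regulated multiplexed reporters. Exposure: 24 h. Detection: reporter transcripts amplified, fluorescently labeled, restriction-digested and sized by capillary electrophoresis. Analysis: bidirectional fit relative to DMSO.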

Assay [14] in a line: ATG_SREBP_CIS: Attagene CIS-FACTORIAL HepG2 Assay for human Sterol Regulatory Element Binding (SREBP) (AID 2282962). The settings on record: HepG2 Attagene cis-factorial SREBP reporter, mRNA; actives raise or lower the signal. In short, it runs like this:
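mRNA induction of transfected cis-promoter reporters in HepG2 cells, 24 h post-dose. Detection: RT-PCR with 6-FAM-labelled products, HpaI digest, capillary electrophoresis. DMSO served as negative control and baseline.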

Assay [15] addresses Signal transducer and activator of transcription 3 (Homo sapiens) (UniProt P40763). In words: ATG_STAT3_CIS: Attagene CIS-FACTORIAL HepG2 Assay for human Signal Transducer and Activator of Transcription 3 (STAT3) (AID 2282963). The conditions noted are these: HepG2, Attagene cis-factorial STAT3 reporter transcription; actives raise or lower the signal. In outline: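 HepG2 cells transiently transfected with cis-element-driven multiple reporter transcription units; after 24 h chemical exposure, reporter mRNA measured by RT-PCR, 6-FAM primer-extension labelling, HpaI digestion and capillary electrophoresis. Bidirectional fitting versus DMSO baseline.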

The nature of assay [16]: ATG_TA_CIS: Attagene CIS-FACTORIAL HepG2 Assay for human TA Basal Promoter (AID 2282964). The conditions noted are these: HepG2 Attagene CIS-factorial TA basal promoter reporter; actives raise or lower the signal. In outline:
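Background internal-marker endpoint from a 52-component HepG2 cis-reporter panel. Cells treated 24 h; reporter transcripts quantified via RT-PCR and CE fluorescence against DMSO baseline.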

A short description of assay [17]: ATG_TCF_b_cat_CIS: Attagene CIS-FACTORIAL HepG2 Assay for human T-Cell-Factor with beta-catenin (TCF/b-cat) (AID 2282965). The settings on record: HepG2 TCF/beta-catenin cis-reporter transcription, actives raise or lower the signal. In outline: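 HepG2 cells transiently transfected with multiple cis-promoter-regulated reporter transcription units, so endogenous transcription factor activity is measured. Reporter mRNA read 24 hours after dosing by RT-PCR, fluorescent labelling and capillary electrophoresis; bidirectional fitting against DMSO.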

The nature of assay [18]: ATG_TAL_CIS: Attagene CIS-FACTORIAL HepG2 Assay for human TAL Basal Promoter (AID 2282966).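 Also: background control endpoint measuring basal TAL promoter reporter mRNA not a specific factor.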 The settings on record: HepG2 Attagene cis-factorial TAL promoter reporter; actives raise or lower the signal. In outline:
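HepG2 cells were transiently transfected with promoter-driven multiplexed reporter units and dosed for 24 h. Reporter mRNA was measured by RT-PCR with capillary electrophoresis fluorescence; bidirectional fits used DMSO as baseline, serving as a background control.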

Assay [19] in a line: ATG_TGFb_CIS: Attagene CIS-FACTORIAL HepG2 Assay for human Transforming Growth Factor (TGF) (AID 2282967). The conditions noted are these: HepG2 Attagene CIS TGFb reporter, mRNA transcription; actives raise or lower the signal. In short, it runs like this: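 Liver HepG2 line, cis-factorial reporter panel, 24 h dosing. Quantitation: RT-PCR products labeled with 6-FAM, cut with HpaI, resolved by capillary electrophoresis; DMSO-referenced bidirectional analysis.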

A short description of assay [20]: ATG_VDRE_CIS: Attagene CIS-FACTORIAL HepG2 Assay for human Vitamin D Receptor Element (VDRE) (AID 2282968). The conditions noted are these: HepG2 VDRE cis-reporter transcription, actives raise or lower the signal. In outline: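 HepG2 cells transiently transfected with cis-element reporter units, dosed 24 h; reporter mRNA measured by RT-PCR, 6-FAM labeling, HpaI digestion and capillary electrophoresis. Activity fitted bidirectionally against DMSO baseline.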

Molecules are shown by their SMILES. The source made the active and inactive calls. The calls were made as follows: active = hit-call score of the fitted dose curve at least 0.9, where 1 is the maximum; inactive = score below 0.9.

Sequence of Paired box protein Pax-6 (Homo sapiens) (P26367 whole entry, looked up): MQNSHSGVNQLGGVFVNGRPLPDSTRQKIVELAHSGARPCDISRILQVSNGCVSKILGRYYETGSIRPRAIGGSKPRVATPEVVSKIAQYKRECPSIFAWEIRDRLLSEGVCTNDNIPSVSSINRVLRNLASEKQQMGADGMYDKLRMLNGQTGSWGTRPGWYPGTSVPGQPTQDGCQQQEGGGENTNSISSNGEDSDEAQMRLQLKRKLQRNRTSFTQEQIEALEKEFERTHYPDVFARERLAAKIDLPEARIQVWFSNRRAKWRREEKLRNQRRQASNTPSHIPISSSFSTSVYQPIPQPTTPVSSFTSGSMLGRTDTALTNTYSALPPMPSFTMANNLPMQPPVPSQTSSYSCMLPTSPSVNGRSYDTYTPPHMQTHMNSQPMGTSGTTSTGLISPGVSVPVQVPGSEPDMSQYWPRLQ
Sequence of Hypoxia-inducible factor 1-alpha (Homo sapiens) (Q16665 whole entry, looked up): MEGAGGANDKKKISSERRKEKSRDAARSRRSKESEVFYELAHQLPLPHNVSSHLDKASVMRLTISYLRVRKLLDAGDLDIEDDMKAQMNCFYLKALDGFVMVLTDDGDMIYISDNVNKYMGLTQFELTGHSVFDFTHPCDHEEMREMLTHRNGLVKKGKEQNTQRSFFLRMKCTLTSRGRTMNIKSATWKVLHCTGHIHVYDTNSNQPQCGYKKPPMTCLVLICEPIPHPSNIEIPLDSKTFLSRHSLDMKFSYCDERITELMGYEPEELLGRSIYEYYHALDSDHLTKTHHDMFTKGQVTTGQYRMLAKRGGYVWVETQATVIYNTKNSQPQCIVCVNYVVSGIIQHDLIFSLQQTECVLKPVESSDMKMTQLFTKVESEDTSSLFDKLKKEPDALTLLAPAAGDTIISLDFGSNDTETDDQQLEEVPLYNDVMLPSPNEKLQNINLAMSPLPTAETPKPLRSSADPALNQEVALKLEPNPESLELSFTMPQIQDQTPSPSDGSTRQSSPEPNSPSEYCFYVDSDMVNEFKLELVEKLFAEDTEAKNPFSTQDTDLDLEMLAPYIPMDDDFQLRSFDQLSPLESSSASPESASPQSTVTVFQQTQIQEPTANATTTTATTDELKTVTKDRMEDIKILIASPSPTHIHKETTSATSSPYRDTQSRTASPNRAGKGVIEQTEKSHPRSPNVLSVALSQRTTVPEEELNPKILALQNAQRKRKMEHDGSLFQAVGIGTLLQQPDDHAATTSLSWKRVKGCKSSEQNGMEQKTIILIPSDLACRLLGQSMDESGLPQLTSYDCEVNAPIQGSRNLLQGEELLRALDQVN
Sequence of Heat shock factor protein 1 (Homo sapiens) (Q00613 whole entry, looked up): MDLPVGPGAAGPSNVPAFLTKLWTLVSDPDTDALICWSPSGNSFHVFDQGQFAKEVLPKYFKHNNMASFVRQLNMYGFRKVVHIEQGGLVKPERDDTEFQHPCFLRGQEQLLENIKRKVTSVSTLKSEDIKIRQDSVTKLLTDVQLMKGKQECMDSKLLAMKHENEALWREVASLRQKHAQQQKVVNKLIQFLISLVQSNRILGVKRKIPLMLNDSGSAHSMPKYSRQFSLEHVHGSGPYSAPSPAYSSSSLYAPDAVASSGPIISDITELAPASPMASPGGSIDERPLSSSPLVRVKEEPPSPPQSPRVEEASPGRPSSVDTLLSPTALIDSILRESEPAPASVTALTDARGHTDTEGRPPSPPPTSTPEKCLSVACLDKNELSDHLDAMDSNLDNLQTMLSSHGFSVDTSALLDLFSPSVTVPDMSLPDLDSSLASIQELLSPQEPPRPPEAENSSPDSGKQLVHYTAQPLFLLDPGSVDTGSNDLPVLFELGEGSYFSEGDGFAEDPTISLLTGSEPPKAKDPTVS
Sequence of Transcription factor Sp1 (Homo sapiens) (P08047 whole entry, looked up): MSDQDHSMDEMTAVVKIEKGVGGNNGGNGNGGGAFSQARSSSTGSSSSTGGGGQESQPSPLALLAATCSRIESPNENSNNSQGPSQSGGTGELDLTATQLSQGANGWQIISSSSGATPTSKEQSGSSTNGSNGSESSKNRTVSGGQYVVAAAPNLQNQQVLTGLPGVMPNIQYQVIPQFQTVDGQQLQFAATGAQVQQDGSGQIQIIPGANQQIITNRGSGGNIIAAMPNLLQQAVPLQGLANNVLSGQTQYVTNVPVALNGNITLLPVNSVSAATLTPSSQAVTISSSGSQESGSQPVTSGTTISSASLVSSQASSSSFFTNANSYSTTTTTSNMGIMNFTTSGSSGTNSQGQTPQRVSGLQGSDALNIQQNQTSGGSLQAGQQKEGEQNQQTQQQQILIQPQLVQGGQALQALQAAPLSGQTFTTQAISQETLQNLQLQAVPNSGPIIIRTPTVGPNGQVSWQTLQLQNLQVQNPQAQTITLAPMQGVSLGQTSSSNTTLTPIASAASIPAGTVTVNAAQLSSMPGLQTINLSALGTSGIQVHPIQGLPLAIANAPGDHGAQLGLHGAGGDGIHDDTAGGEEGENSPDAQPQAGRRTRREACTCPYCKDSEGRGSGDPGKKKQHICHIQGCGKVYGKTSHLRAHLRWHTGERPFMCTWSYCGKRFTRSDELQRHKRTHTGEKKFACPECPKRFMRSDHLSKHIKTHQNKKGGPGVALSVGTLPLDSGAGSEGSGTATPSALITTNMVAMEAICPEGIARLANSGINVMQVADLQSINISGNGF
Sequence of Signal transducer and activator of transcription 3 (Homo sapiens) (P40763 whole entry, looked up): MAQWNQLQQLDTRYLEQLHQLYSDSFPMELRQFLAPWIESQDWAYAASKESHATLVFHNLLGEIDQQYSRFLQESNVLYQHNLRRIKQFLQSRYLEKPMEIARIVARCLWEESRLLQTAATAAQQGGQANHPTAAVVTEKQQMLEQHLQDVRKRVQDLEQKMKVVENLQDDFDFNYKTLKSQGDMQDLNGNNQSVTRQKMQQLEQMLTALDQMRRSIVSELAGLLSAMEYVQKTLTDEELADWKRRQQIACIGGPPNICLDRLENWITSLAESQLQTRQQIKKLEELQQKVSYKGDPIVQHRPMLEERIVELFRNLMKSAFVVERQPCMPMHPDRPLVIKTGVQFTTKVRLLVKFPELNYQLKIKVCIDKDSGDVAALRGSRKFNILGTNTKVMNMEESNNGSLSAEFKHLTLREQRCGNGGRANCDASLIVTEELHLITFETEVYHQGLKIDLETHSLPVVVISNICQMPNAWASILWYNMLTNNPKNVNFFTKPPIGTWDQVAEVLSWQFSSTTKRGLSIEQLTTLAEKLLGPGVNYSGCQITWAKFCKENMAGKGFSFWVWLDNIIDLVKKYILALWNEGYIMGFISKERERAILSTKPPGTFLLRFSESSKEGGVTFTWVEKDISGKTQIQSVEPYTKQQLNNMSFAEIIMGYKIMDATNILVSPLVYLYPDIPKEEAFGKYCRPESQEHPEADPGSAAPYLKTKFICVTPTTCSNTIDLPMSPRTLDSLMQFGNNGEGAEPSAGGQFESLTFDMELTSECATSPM
Sequence of Hepatocyte nuclear factor 6 (Homo sapiens) (Q9UBC0 whole entry, looked up): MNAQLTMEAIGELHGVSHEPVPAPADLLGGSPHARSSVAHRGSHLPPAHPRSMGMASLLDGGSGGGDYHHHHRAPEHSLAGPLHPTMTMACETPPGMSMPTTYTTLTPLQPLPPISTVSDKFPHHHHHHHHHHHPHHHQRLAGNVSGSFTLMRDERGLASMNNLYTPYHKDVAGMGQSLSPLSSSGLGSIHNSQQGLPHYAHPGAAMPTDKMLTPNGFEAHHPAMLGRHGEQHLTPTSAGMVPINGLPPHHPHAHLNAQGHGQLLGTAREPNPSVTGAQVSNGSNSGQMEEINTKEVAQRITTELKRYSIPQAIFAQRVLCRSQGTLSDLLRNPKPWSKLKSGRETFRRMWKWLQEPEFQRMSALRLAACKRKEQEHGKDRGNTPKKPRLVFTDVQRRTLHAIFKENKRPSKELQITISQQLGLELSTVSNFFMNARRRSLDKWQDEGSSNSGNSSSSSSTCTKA

For `N#Cc1ccccc1N`, the result in assay [1], in assay [2], in assay [3], in [4], in [5] and in [6] was inactive. In addition, the outcome in [7], in assay [8], in assay [10], in assay [11], in [12] and in assay [13] was inactive. Besides, the result in assay [14], in [15], in assay [16], in [17], in assay [18] and in assay [19] was inactive. Also, the compound was classed as inactive in assay [20]. Also, the AC50 in [9] was 39.4 µM (active).
For `CC(O)(CS(=O)(=O)c1ccc(F)cc1)C(=O)Nc1ccc(C#N)c(C(F)(F)F)c1` (stereo not drawn), the call in [1], in [2], in assay [3], in assay [4], in assay [5] and in [7] was inactive. The compound was called inactive in assay [8], in assay [10], in [11], in assay [12], in [13] and in assay [14]. Also, the compound was classed as inactive in assay [15], in [16], in assay [17] and in [18]. Further, the AC50 in assay [6] is 72.3 µM (active); in assay [9] it was 3.99 µM (active); in [20] it was 32.3 µM (active).
Turning to `O=C(N[C@H]1CN2CCC1CC2)c1ccc2c(c1)OCCO2`, the call in assay [1], in assay [2], in assay [3], in assay [4], in assay [5] and in [6] was inactive. Moreover, the outcome in assay [7], in assay [8], in [9], in assay [11], in assay [12] and in [13] was inactive. Moreover, the result in assay [14], in assay [15], in assay [16], in [18], in [19] and in assay [20] was inactive. The AC50 in [10] was 100 µM (active).

The values are drawn from PubChem BioAssay (EPA / NIEHS).
